These results are taken from article PMC4336329 (PLoS ONE, 2015).

Out of some 310,000 compounds screened, about 14,000 (4.5%) showed an effect of 50% or more. Effects have a minus sign here. This excerpt belongs to a sample that is enriched for strong results.
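Note: peak tail current of the secondary pulse compared with the same well before compound.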

Sequence of human ether-à-go-go-related gene (hERG) potassium channel (Q12809 whole entry, looked up): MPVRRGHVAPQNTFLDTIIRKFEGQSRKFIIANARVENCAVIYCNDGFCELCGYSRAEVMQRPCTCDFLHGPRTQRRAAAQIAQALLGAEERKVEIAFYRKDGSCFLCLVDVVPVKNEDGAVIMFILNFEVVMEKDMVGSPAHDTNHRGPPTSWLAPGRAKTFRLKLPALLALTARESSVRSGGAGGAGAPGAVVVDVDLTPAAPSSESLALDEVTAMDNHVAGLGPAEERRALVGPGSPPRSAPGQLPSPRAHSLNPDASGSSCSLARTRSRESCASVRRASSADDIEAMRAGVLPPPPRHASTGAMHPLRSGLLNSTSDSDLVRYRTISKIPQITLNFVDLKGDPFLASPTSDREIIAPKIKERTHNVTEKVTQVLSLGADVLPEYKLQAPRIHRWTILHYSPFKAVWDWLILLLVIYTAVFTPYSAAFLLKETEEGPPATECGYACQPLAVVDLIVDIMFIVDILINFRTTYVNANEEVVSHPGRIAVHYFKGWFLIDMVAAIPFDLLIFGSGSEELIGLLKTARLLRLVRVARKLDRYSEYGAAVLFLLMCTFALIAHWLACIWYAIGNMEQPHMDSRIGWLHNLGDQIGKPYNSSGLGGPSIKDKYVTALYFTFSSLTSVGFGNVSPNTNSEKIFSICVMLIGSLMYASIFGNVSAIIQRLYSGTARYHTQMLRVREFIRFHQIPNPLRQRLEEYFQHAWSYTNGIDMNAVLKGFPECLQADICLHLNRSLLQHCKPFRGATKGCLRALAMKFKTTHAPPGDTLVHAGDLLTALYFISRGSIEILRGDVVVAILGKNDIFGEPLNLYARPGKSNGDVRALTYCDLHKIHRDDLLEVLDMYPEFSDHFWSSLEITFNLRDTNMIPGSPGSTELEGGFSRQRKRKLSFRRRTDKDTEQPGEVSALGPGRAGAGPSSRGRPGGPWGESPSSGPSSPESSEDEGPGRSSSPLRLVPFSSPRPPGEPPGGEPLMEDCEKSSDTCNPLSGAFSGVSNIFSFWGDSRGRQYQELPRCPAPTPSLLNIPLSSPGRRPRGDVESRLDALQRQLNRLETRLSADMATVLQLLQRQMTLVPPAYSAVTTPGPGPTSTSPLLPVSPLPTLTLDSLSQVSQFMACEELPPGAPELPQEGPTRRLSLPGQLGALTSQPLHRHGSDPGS

This assay addresses human ether-à-go-go-related gene (hERG) potassium channel (human, UniProt Q12809). Kind of assay: primary screen, population patch clamp on CHO cells stably expressing hERG; higher = less effect of the substance.
Consider `CON(C)S(=O)(=O)c1cccc(C(=O)NC2CCSc3ccccc32)c1` (stereo not shown), for which the “hERG current change (%, negative = inhibition) at 10uM” value came out at -9.64%.

Take `O=C(CN1C(=O)NC2(CCCC2)C1=O)N1CCN(c2cccc(C(F)(F)F)c2)CC1`: the “hERG current change (%, negative = inhibition) at 10uM” value is listed as -24.5%.

In the case of `CCC(=O)c1cn(Cc2ccccc2C#N)c2ccccc12`, the “hERG current change (%, negative = inhibition) at 10uM” value is reported as -24.2%.

On to `CC1(C)CC(=O)c2ccc(O)cc2O1`, for which the “hERG current change (%, negative = inhibition) at 10uM” value is listed as 4.03%.

For `CCOc1ccccc1-c1nnc(CS(=O)(=O)c2ccccc2)o1`, the “hERG current change (%, negative = inhibition) at 10uM” value was -52.5%.

As for `COc1cc2cc(CN(C(=O)Nc3ccccc3)C3CCCC3)c(=O)[nH]c2cc1OC`, the “hERG current change (%, negative = inhibition) at 10uM” value is -44.2%.

For `Cc1cc(C)c(N(C(=O)c2csnn2)C(C(=O)NC(C)(C)C)c2ccncc2)c(C)c1` (stereo not shown), the “hERG current change (%, negative = inhibition) at 10uM” value was 9.01%.

Consider `CCN(CC(=O)Nc1ccc(OC)c(OC)c1)CC(=O)Nc1ccccc1C(F)(F)F`, for which the “hERG current change (%, negative = inhibition) at 10uM” value is given as -0.147%.

Regarding `CSc1nc(-c2ccccc2)c(C#N)c(=O)[nH]1`, the “hERG current change (%, negative = inhibition) at 10uM” value is reported as -5.88%.

As for `Cc1ccc(S(=O)(=O)N(C)C)cc1NC(=O)c1ccncc1`, the “hERG current change (%, negative = inhibition) at 10uM” value came out at 4.33%.

On to `Cc1ccccc1S(=O)(=O)N(CC(O)CN1C(=O)NC(C)(C)C1=O)c1ccccc1` (stereo not shown), for which the “hERG current change (%, negative = inhibition) at 10uM” value is 1.47%.

For `COc1ccc2[nH]c3c(=O)n(CCc4ccccc4)cnc3c2c1`, the “hERG current change (%, negative = inhibition) at 10uM” value was -6.62%.

With `O=C(CN1C(=O)/C(=C/c2cccc(Br)c2)SC1=S)NCCCN1CCOCC1`, the “hERG current change (%, negative = inhibition) at 10uM” value was 5.42%.

For `COc1ccc(S(=O)(=O)N2CCOCC2)cc1C(=O)N1CCCCC1`, the “hERG current change (%, negative = inhibition) at 10uM” value turned out to be -31.6%.

Regarding `COc1ccc(NC(=O)COc2ccc(C)cc2)c([N+](=O)[O-])c1`, the “hERG current change (%, negative = inhibition) at 10uM” value is 7%.

On to `O=C(NNS(=O)(=O)c1ccc([N+](=O)[O-])cc1)c1ccc([N+](=O)[O-])cc1`, for which the “hERG current change (%, negative = inhibition) at 10uM” value amounted to 28.6%.

As to `O=C(NC1CC(=O)N(c2ccc(Cl)cc2)C1)N1CCN(C(=O)c2ccco2)CC1` (stereo not shown), the “hERG current change (%, negative = inhibition) at 10uM” value is on record as -91.6%.

In the case of `COc1cc(CNCCc2ccccc2)ccc1OCC(N)=O.Cl`, the “hERG current change (%, negative = inhibition) at 10uM” value came to -17.4%.

For the compound `CCCCn1nc(C(=O)NCC2COc3ccccc3O2)c2ccccc2c1=O` (stereo not shown), the “hERG current change (%, negative = inhibition) at 10uM” value was -49.1%.

For the compound `CCn1c(SCC(=O)Nc2ccc(C)cc2)nc2nc3c(cc2c1=O)CCCC3`, the “hERG current change (%, negative = inhibition) at 10uM” value is -43.6%.

As for `CCCCC(=O)Nc1ccc(C(=O)Nc2ccc(OC)cc2[N+](=O)[O-])cc1`, the “hERG current change (%, negative = inhibition) at 10uM” value is given as -8.04%.

With `COCCn1nnnc1CN(CCc1ccccc1)Cc1cc2ccc(C)cc2[nH]c1=O`, the “hERG current change (%, negative = inhibition) at 10uM” value is given as -57.2%.

`Cc1ccc(N2CCC(N3CCN(C)C(CCO)C3)CC2)cc1` (stereo not shown): the “hERG current change (%, negative = inhibition) at 10uM” value is recorded as 12.8%.

With `CCc1ccc(Nc2n[n+](-c3ccccc3)c(-c3cc(OC)c(OC)cc3Br)s2)cc1.[Cl-]`, the “hERG current change (%, negative = inhibition) at 10uM” value is -55%.

For `COCCNC(=O)c1c(NC(=O)c2ccco2)n(Cc2ccccc2)c2nc3ccccc3nc12`, the “hERG current change (%, negative = inhibition) at 10uM” value worked out at -16.9%.

For `COc1ccc(NC(C)=O)cc1S(=O)(=O)N1CCN(C/C=C/c2ccccc2)CC1`, the “hERG current change (%, negative = inhibition) at 10uM” value is listed as -69.3%.

Turning to `Brc1ccccc1OCCN1CCCC1`, the “hERG current change (%, negative = inhibition) at 10uM” value is on record as -1.74%.

Turning to `O=C(CCCC(=O)N(CC(=O)NC1CCCC1)c1cccc(F)c1)Nc1ccccn1`, the “hERG current change (%, negative = inhibition) at 10uM” value is on record as 4.77%.

Take `CCOc1cc2c(cc1OCC)-n1cccc1C(c1ccc(OC(F)F)cc1)NC2.Cl` (stereo not shown): the “hERG current change (%, negative = inhibition) at 10uM” value is -65.3%.

For the compound `CCOC(=O)C1(S(=O)(=O)c2ccc(Cl)cc2)CCN(Cc2ccc(Cl)cc2)CC1`, the “hERG current change (%, negative = inhibition) at 10uM” value came out at 14.7%.

Regarding `Cc1cc(NC(=O)CCC(=O)N(Cc2ccccc2)C2(C(=O)NC3CCCCC3)CCCC2)no1`, the “hERG current change (%, negative = inhibition) at 10uM” value is listed as 21.1%.

For the compound `Cc1c(C(=O)Nc2ccc(OCc3ccccc3)cc2)cccc1[N+](=O)[O-]`, the “hERG current change (%, negative = inhibition) at 10uM” value is reported as -0.125%.

For the compound `O=C(Sc1ccc(Cl)cc1)c1cccc(Cn2cc(C(F)(F)F)ccc2=O)c1`, the “hERG current change (%, negative = inhibition) at 10uM” value is 18.6%.

Turning to `O=C(c1cccc(Cl)c1)C1CCCN(Cc2cccc3cnccc23)C1` (stereo not shown), the “hERG current change (%, negative = inhibition) at 10uM” value is -32.7%.

For `Cc1ccsc1CN(C)C(=O)C1CCC(=O)N(CCc2cccc(F)c2)C1` (stereo not shown), the “hERG current change (%, negative = inhibition) at 10uM” value is reported as -35.9%.

As for `O=C(/C=C/c1cccc([N+](=O)[O-])c1)N1CCN(c2ccc(F)cc2)CC1`, the “hERG current change (%, negative = inhibition) at 10uM” value was -56.7%.

In the case of `Fc1ccc(CN2CC[C@H]3C=CCc4cccc(c43)C2)cc1`, the “hERG current change (%, negative = inhibition) at 10uM” value is on record as -30.2%.

For `Cc1cc(O)c(CN2CC=C(c3ccccc3)CC2)cc1C(C)C`, the “hERG current change (%, negative = inhibition) at 10uM” value is -14.1%.

With `C[C@]12C[C@H](O)[C@H]3[C@@H](CCC4=CC(=O)CC[C@@]43C)[C@@H]1CC[C@@H]2C(=O)CO`, the “hERG current change (%, negative = inhibition) at 10uM” value was found to be 0.529%.

In the case of `O=C(CN1C(=O)NC(Cc2ccccc2)C1=O)Nc1ccc(F)cc1` (stereo not shown), the “hERG current change (%, negative = inhibition) at 10uM” value is reported as -7.41%.

Turning to `Cc1ccc(OCCCCN2CCCC(C)C2)c([N+](=O)[O-])c1.O=C(O)C(=O)O` (stereo not shown), the “hERG current change (%, negative = inhibition) at 10uM” value is -69%.

For the compound `Cc1ccccc1Cn1cc(NC(=O)CCCn2nc([N+](=O)[O-])cc2C)cn1`, the “hERG current change (%, negative = inhibition) at 10uM” value worked out at -7.52%.

Take `O=[N+]([O-])c1ccc2c3n([n+]([O-])c2c1)CCN=C3c1ccc(Cl)cc1`: the “hERG current change (%, negative = inhibition) at 10uM” value turned out to be -29.6%.
